Out of some 290,000 compounds screened, about 27,000 (9.3%) were called active. This is one part of a sample in which actives are shown more often than they occur. A number with no mark means an inactive call. Cut-off read from the data, not from the text of the source: active = inhibition mostly above about 28% (no sharp cut-off); inactive = mostly below about 43%.
Assay: A qHTS for Small Molecule Inhibitors of Shiga Toxin; note: 0% is about no effect
Settings: Vero cells, Shiga toxin protein synthesis inhibition reporter; at 38.7 µM, hits give high values

**Q.** Which inhibition does the source give for CCn1c(/C=N/NC(=O)c2ccc(OC)cc2)nc2ccccc21 here?
**A.** Its inhibition is 15%.

**Q.** With O=C(CCCO)N/N=C/c1cc(Br)ccc1O as the compound, how does the inhibition read?
**A.** The inhibition was 13.6%.

**Q.** With Cc1occc1C(=O)NNC(=S)NCC(C)C as the compound, how does the inhibition read?
**A.** The inhibition was -8.32%.

**Q.** Which inhibition does the source give for C=C1/C(=C\C=C2\CCCC3(C)C2CCC3C(C)/C=C/C(O)C2CC2)CC(O)CC1O (stereo unspecified) here?
**A.** The inhibition was -5.18%.

**Q.** Which inhibition does the source give for COc1ccc(C2=Nc3cc(C)ccc3OC2)cc1 here?
**A.** The inhibition was 94% (active).

**Q.** Which inhibition does the source give for Cc1cccc(CSc2ccc(-c3cccs3)nn2)c1 here?
**A.** The inhibition was 36.9% (active).

**Q.** For Cc1cc(C)c(S(=O)(=O)c2cc(F)ccc2C)c(=O)[nH]1, which inhibition is on record?
**A.** The inhibition was -5.17%.

**Q.** Which inhibition does the source give for CCN1/C(=C/c2ccc3ccc(C)cc3[n+]2CC)Sc2ccccc21 here?
**A.** Its inhibition is 5.47%.

**Q.** For Clc1ccccc1SCc1nc2ccccc2[nH]1, which inhibition is on record?
**A.** Its inhibition is 79.4% (active).

**Q.** Which inhibition does the source give for COc1ccc(C(=O)NC(=S)Nc2ccc(Cl)cn2)cc1OC here?
**A.** Its inhibition is 4.19%.

**Q.** With Cc1nc(-c2ccc(Cl)cc2)sc1C1(C)CC(c2ccccc2F)=NO1 (stereo unspecified) as the compound, how does the inhibition read?
**A.** Its inhibition is 42% (active).

**Q.** For O=C(Nc1cccc(CCc2ccccn2)c1)c1ccc(Cl)cc1, which inhibition is on record?
**A.** The inhibition was 22.8%.

**Q.** With O=C(NCc1ccco1)C1(c2ccc(Cl)cc2)CCCC1 as the compound, how does the inhibition read?
**A.** Its inhibition is -3.65%.

**Q.** For O=C(NCc1cccs1)c1ccc(CS(=O)Cc2ccccc2Cl)o1 (stereo unspecified), which inhibition is on record?
**A.** The inhibition was -8.99%.

**Q.** With CCOC(=O)c1c(S(=O)(=O)Nc2cccc(Cl)c2)c(C)n(C)c1C as the compound, how does the inhibition read?
**A.** Its inhibition is -10.6%.

**Q.** With COc1ccc(-c2csc3nc(-c4ccccc4F)oc(=O)c23)cc1OC as the compound, how does the inhibition read?
**A.** The inhibition was 1.32%.

**Q.** Which inhibition does the source give for Cc1ccccc1N(C(=O)CNC(=O)c1cccs1)C(C(=O)NC1CCCC1)c1ccncc1 (stereo unspecified) here?
**A.** Its inhibition is 10.5%.

**Q.** Which inhibition does the source give for COCCNC(=O)C(c1ccc(C)cc1)N(C(=O)CCC(=O)Nc1ccccn1)c1cccc(C)c1 (stereo unspecified) here?
**A.** Its inhibition is 32.2%.

**Q.** With COc1cccc(NC(=O)c2nn(C34CC5CC(CC(C5)C3)C4)cc2[N+](=O)[O-])c1 as the compound, how does the inhibition read?
**A.** Its inhibition is 28.3%.

**Q.** Which inhibition does the source give for Cc1ccc(C)c(NS(=O)(=O)c2c(C)[nH]c(C)c2C(=O)N2CCCCC2)c1 here?
**A.** The inhibition was 2.83%.

**Q.** For Cc1ccc(C(=O)NC(C)c2ccccc2)cc1Br (stereo unspecified), which inhibition is on record?
**A.** Its inhibition is 38.4%.

**Q.** For Cc1cccc(CNS(=O)(=O)c2ccc(-c3cnc(C4CC4)o3)cc2)c1, which inhibition is on record?
**A.** The inhibition was 13.9%.

**Q.** Which inhibition does the source give for Cc1nn(C)c(Cl)c1CN1CCC(Oc2ccc(C(=O)N3CCCC3)cc2)CC1 here?
**A.** The inhibition was -30.4%.

**Q.** Which inhibition does the source give for Cc1cccc(NC(=O)c2cccc(C(F)(F)F)c2)c1 here?
**A.** Its inhibition is 77.8% (active).

**Q.** For COc1ccc(OC)c(NC(=O)CN(C)CCOc2ccc(Br)cc2)c1, which inhibition is on record?
**A.** The inhibition was -23.8%.

**Q.** Which inhibition does the source give for COc1cc(/C=C(\C#N)c2nc3ccccc3[nH]2)ccc1O here?
**A.** Its inhibition is 55.7% (active).

**Q.** Which inhibition does the source give for CC(NC(=O)c1cc2cc(Cl)ccc2oc1=N)c1ccccc1 (stereo unspecified) here?
**A.** Its inhibition is 23.9%.

**Q.** Which inhibition does the source give for CCN(CC)c1ccc(/C=N/NC(=O)CNC(=O)c2cccs2)cc1 here?
**A.** The inhibition was 42.1% (active).

**Q.** Which inhibition does the source give for C=CCOc1nc2c(c(=O)n(C)c(=O)n2C)n1Cc1ccc(Cl)cc1Cl here?
**A.** The inhibition was -1.49%.

**Q.** For O=C(NCc1cccc(Cl)c1)C1CCC(=O)N(C2CC2)C1 (stereo unspecified), which inhibition is on record?
**A.** The inhibition was 1.78%.

**Q.** With COc1cccc(CC(=O)Nc2nc(-c3ccc(OC)c(OC)c3)cs2)c1 as the compound, how does the inhibition read?
**A.** Its inhibition is 17.3%.

**Q.** For CS(=O)(=O)N(CC(=O)N1CCN(c2cccc(Cl)c2)CC1)c1ccccc1, which inhibition is on record?
**A.** Its inhibition is -4.1%.

**Q.** Which inhibition does the source give for Cc1ccccc1CSc1nnc(Cn2c(=O)sc3ccccc32)n1C here?
**A.** Its inhibition is -3.34%.

**Q.** Which inhibition does the source give for CCCNC(=O)COc1coc(CN2CCN(Cc3ccccc3)CC2)cc1=O here?
**A.** The inhibition was -16.7%.

**Q.** With COc1ccc(-c2ccc(CCC(=O)O)n2-c2ccc(O)cc2)cc1 as the compound, how does the inhibition read?
**A.** Its inhibition is 4.87%.

**Q.** Which inhibition does the source give for COc1cc(NS(=O)(=O)c2ccc(NC(=S)NC(=O)c3ccccc3)cc2)nc(OC)n1 here?
**A.** Its inhibition is -2.7%.

**Q.** For CN(C)c1ccc(C2N(C)C(=O)c3ccccc3N2C)cc1 (stereo unspecified), which inhibition is on record?
**A.** The inhibition was -12.6%.

**Q.** For Cc1ccc(SCCC(=O)NCc2ccccn2)cc1, which inhibition is on record?
**A.** The inhibition was -6.02%.

**Q.** Which inhibition does the source give for NC(=O)CN1CCCC1c1ccc2c(c1)OCCO2 (stereo unspecified) here?
**A.** Its inhibition is -2.56%.

**Q.** With COc1cccc(CNc2nc3nc4c(c(=O)n3[nH]2)CCC4)c1 as the compound, how does the inhibition read?
**A.** Its inhibition is -7.62%.

**Q.** For COc1ccc(CN2CCNC(=O)C2CC(=O)NCc2cn[nH]c2-c2ccccc2)c(F)c1 (stereo unspecified), which inhibition is on record?
**A.** Its inhibition is -2.54%.

**Q.** For CCC(C)Sc1nc2c(cnn2-c2ccc(F)cc2)c(=O)[nH]1 (stereo unspecified), which inhibition is on record?
**A.** Its inhibition is -5.58%.

**Q.** For CN(CC1CCCO1)S(=O)(=O)c1ccc(C(=O)Nc2ccc([N+](=O)[O-])cc2)cc1 (stereo unspecified), which inhibition is on record?
**A.** Its inhibition is 14%.

**Q.** For COc1cccc(N(CC(=O)NCc2ccccc2)C(=O)CCC(=O)Nc2nccs2)c1, which inhibition is on record?
**A.** Its inhibition is -2.69%.

**Q.** With CCCn1nc(NS(=O)(=O)c2ccc(F)cc2)c2cc3ccccc3nc21 as the compound, how does the inhibition read?
**A.** Its inhibition is -7.87%.

**Q.** Which inhibition does the source give for CC(=O)Nc1ccc(S(=O)(=O)NC2(C(F)(F)F)C(=O)Nc3c2c(=O)[nH]c(=O)n3Cc2ccccc2)cc1 (stereo unspecified) here?
**A.** The inhibition was -2.93%.

**Q.** Which inhibition does the source give for Cc1cc(=O)oc2c3c(cc(OCC(=O)N[C@H](C(=O)O)c4ccccc4)c12)OC(C)(C)CC3 here?
**A.** Its inhibition is 9.9%.

**Q.** Which inhibition does the source give for COc1ccccc1CNC(=O)C1CCN(C(=O)[C@@H]2Cc3ccccc3CN2)CC1 here?
**A.** Its inhibition is 13.3%.

**Q.** Which inhibition does the source give for Cc1ccc(S(=O)(=O)CC(=O)Nc2nnc(C)s2)cc1 here?
**A.** Its inhibition is -7.78%.

**Q.** For Cc1noc(C)c1CCC(=O)O, which inhibition is on record?
**A.** The inhibition was 17.5%.

**Q.** With CS(=O)(=O)N1CCN(c2cccc(Cl)n2)CC1 as the compound, how does the inhibition read?
**A.** Its inhibition is -4.33%.

**Q.** Which inhibition does the source give for CCn1c(SCCC(C)C)nnc1-c1c[nH]c2ccccc12 here?
**A.** The inhibition was -3.59%.

**Q.** For CCCCOc1ccc(-c2nnc(-c3ccco3)o2)cc1, which inhibition is on record?
**A.** The inhibition was 85.9% (active).

**Q.** Which inhibition does the source give for O=C(CNC(=O)c1cccnc1)N/N=C/c1cccnc1 here?
**A.** Its inhibition is -13%.

**Q.** With Cc1ccc(NC(=O)NC(=O)N(C2CCCCC2)S(=O)(=O)c2ccccc2)cc1 as the compound, how does the inhibition read?
**A.** Its inhibition is 0% (active).

**Q.** With Cc1cccc(C(=O)NCCCN(C)CCCNC(=O)c2cccc(C)c2)c1 as the compound, how does the inhibition read?
**A.** The inhibition was -6.03%.

**Q.** For CC(=NC1CCN(Cc2ccccc2)CC1)c1c(O)[nH]c(=O)[nH]c1=O, which inhibition is on record?
**A.** The inhibition was 21%.

**Q.** For CCn1c(Cc2cccs2)nnc1SCC(=O)c1ccc(C)cc1, which inhibition is on record?
**A.** Its inhibition is 41.4% (active).

**Q.** For Cc1ccc(-c2nnc(SC(C)C#N)n2N)cc1 (stereo unspecified), which inhibition is on record?
**A.** Its inhibition is 12.2%.

**Q.** For O=C(OCc1ccccc1F)c1ccc2c(c1)OCCO2, which inhibition is on record?
**A.** Its inhibition is 104% (active).

**Q.** With CN(C)S(=O)(=O)c1ccc(N2CCCC2)c(C(=O)Nc2cccc(F)c2)c1 as the compound, how does the inhibition read?
**A.** Its inhibition is -10.4%.
